From PubChem BioAssay (NCI)
Compounds without any hit were thinned out: in the full panel of roughly 83,000, 20% have a hit.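 In brief: 96-well plates, 48 h treatment, single concentration, percent growth endpoint.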 Unmarked numbers belong to inactive results. Active and inactive are the calls of the source. How the source made its calls: active means growth percent below 10; inactive means the rest.

What was measured:
Test in all cases: NCI-60 one-dose screen, 48 h (100 = growth as untreated, 0 = no growth, -100 = all killed)
Settings in all cases: 10 µM
[1] = system: SR leukemia
[2] = system: RPMI-8226 leukemia
[3] = system: OVCAR-8 ovarian
[4] = system: OVCAR-5 ovarian
[5] = system: OVCAR-4 ovarian
[6] = system: SK-OV-3 ovarian
[7] = system: OVCAR-3 ovarian
[8] = system: HS 578T breast
[9] = system: NCI/ADR-RES ovarian
[10] = system: T-47D breast
[11] = system: BT-549 breast
[12] = system: MDA-MB-435 melanoma
[13] = system: SW-620 colon
[14] = system: MCF7 breast
[15] = system: HCT-116 colon
[16] = system: HCC-2998 colon
[17] = system: KM12 colon
[18] = system: IGROV1 ovarian

SMILES | growth [1] | growth [2] | growth [3] | growth [4] | growth [5] | growth [6] | growth [7] | growth [8] | growth [9] | growth [10] | growth [11] | growth [12] | growth [13] | growth [14] | growth [15] | growth [16] | growth [17] | growth [18]
O=C1CC[C@@H](C(=O)N[C@H]2CSSC[C@@H](C(=O)N/C=C/c3ccc(O)cc3)NC(=O)[C@H](Cc3ccccc3)NC(=O)[C@@H]3CCCN3C(=O)[C@@H]3CCCN3C2=O)N1 | 99.1% | 96.1% | 100% | 102% | 112% | 93.2% | 106% | 94.4% | 97.8% | 78.3% | 120% | 104% | 97.2% | 96.8% | 99.7% | 98.9% | 97.9% | –
COc1cc(-c2cc(/C=C/C(C)=O)[nH]n2)cc(OC)c1OC | 4.57% (active) | 22.8% | 73.5% | 94.5% | 70.8% | 109% | 85.2% | – | 80.7% | 32.2% | 71.7% | 61.8% | 74.3% | 41% | 39% | 103% | – | –
O=C1c2cc(Cl)ccc2-c2c(O)cc(Cl)cc21 | 39.3% | 46.6% | 58.4% | – | 66.4% | 94.8% | 80% | 81.5% | 3.18% (active) | 63.9% | 100% | 106% | 82.7% | 77% | 22.2% | 105% | 61% | 74.4%
O=C(CSc1nnc(-c2ccc(Cl)cc2)o1)c1ccccc1 | 94% | 96.4% | 96.2% | 97.7% | 112% | 102% | 102% | 101% | 94.9% | 93% | 98.3% | 109% | 107% | 102% | 92.2% | 87.5% | 96.3% | –
CNCCCNCCCN1C(=O)c2ccc3c4c(ccc(c24)C1=O)C(=O)N(CCCNCc1ccccc1OC)C3=O | -0.146% (active) | -16.2% (active) | -31.9% (active) | – | -91.5% (active) | 36.8% | -17.6% (active) | 4.28% (active) | 63% | -30.3% (active) | 78.1% | -58.6% (active) | -19% (active) | -51.7% (active) | -8.97% (active) | -9.5% (active) | -16.9% (active) | -40.7% (active)
Oc1[nH]c2ccccc2c1/C=c1/cc2c(c(-c3ccc(C(F)(F)F)cc3)n1)=Nc1ccccc1-2 | 4.59% (active) | 12% | 63.5% | – | 50.5% | 79% | 20.2% | 74.8% | 31.7% | 37.5% | 82.7% | 4.17% (active) | 41.8% | 11.3% | 30% | 54.7% | 36.2% | 71.2%
CCCCN(CCCC)c1ccc(C(=NC(C)CCCN(CC)CC)c2ccc(N(C)C)cc2)cc1 (stereo not drawn) | -26.2% (active) | -43.6% (active) | -49% (active) | -6.48% (active) | -13.5% (active) | -70.9% (active) | -47.7% (active) | -49.8% (active) | -51% (active) | -55.8% (active) | -27.2% (active) | -87.5% (active) | -66.7% (active) | -80.9% (active) | -81.5% (active) | -59% (active) | -14.3% (active) | –
CN(C)c1ccc2c(c1)OC(N)=C(C#N)C2c1ccc2c(c1)CCO2 (stereo not drawn) | 38.2% | 32.9% | 24.1% | 57.2% | 48.3% | 32.2% | -3.4% (active) | 23.1% | 3% (active) | 66.8% | 16.7% | 0.989% (active) | 31.9% | 16.9% | 5.3% (active) | 36.8% | 24.2% | –
CCOC(=O)c1c(Cl)c2c(n1Cc1cccc(OC)c1)-c1oncc1CC2 | 8.61% (active) | 35.4% | 37.4% | 74.3% | 56.7% | 17.2% | -34.9% (active) | -11.2% (active) | 1.8% (active) | 35.5% | 21.7% | -28% (active) | 34.5% | 15.2% | 18.5% | 39.8% | 25.9% | –
COc1cc(-c2n/c(=C\c3c(O)[nH]c4ccccc34)cc3c2=Nc2ccccc2-3)cc(OC)c1OC | 8.26% (active) | 25.5% | 11.3% | 46.4% | 26.8% | -9.66% (active) | -16.6% (active) | 3.83% (active) | 4.78% (active) | 51.7% | 6.59% (active) | -7.06% (active) | 33.4% | 3.28% (active) | 3.38% (active) | -20.4% (active) | 5.99% (active) | –
CCOC(=O)c1c(O)c2cc(-c3ccccc3)nc(OCC)c2c(=O)n1C | 98% | 39.2% | 104% | 104% | 90.1% | 107% | 103% | 93% | 82.2% | 94.7% | 133% | 90.1% | 104% | 93.8% | 87.7% | – | 104% | –
COc1ccc(/C(=C/c2cc(OC)c(OC)cc2[N+](=O)[O-])C(=O)O)cc1 | 99.6% | 97.3% | 109% | 111% | 113% | 99.9% | 125% | 114% | 110% | 94.8% | 111% | 116% | 105% | 105% | 116% | 107% | 121% | –
COc1ccc(-c2nc(-c3nc4ccc(C)cc4[nH]3)c3ccccn23)cc1 | 33.2% | -6.44% (active) | 6.19% (active) | – | 44.1% | 85.9% | 72.6% | 74.7% | 22.6% | 19.3% | 68.1% | 62.9% | 61.2% | 35% | 41.1% | 36.4% | – | 36.5%
CCCCCCCCCCN=C(c1ccc(N(C)C)cc1)c1ccc(N(C)C)cc1 | 23% | 24.3% | 30.9% | 71.5% | 59.8% | 16.6% | 2.1% (active) | – | -3.13% (active) | 20.7% | 38.1% | -14.2% (active) | 16.8% | 11.9% | 15.3% | 52.6% | 27.8% | –
CC1(C)CC(OCCCC[P+](c2ccccc2)(c2ccccc2)c2ccccc2)CC(C)(C)N1O | 11.7% | -73.5% (active) | 6.29% (active) | 18.2% | 21.5% | -13.4% (active) | -46.1% (active) | -10.5% (active) | 55.2% | -2.14% (active) | 17.3% | -57.9% (active) | 2.74% (active) | -1.61% (active) | 12.4% | – | -51.6% (active) | –
COc1ccc(CSc2nc3cc(OC)c(OC)cc3c(=O)n2-c2ccc(OC)cc2OC)cc1 | 59.5% | 63.7% | 89.2% | 102% | 83.2% | 114% | 92.1% | 86.7% | 79.5% | 75.6% | 93.9% | 62% | 90.3% | 83.1% | 62.9% | 101% | 78.1% | –
O=C1CC(c2cccc(-c3cccnc3)c2)=Nc2ccc(Br)cc2N1 | 51.1% | 40.7% | 17.2% | 91.5% | -4.81% (active) | 46.5% | 45% | 27.9% | 19% | -11.6% (active) | -3.46% (active) | 43.5% | 81.8% | 23.6% | 23% | 74.8% | 49.4% | –
